# Measurements from PubChem BioAssay (NCATS).
# Inconclusive results are not listed. Values without a mark were called inactive. Activity calls are given as the source filed them. Calls come from the whole dose curve; as a rule, active = well fitted curve in the direction sought with a large enough effect; inconclusive = small, poorly fitted or top-dose-only effect, or another doubt; inactive = no such curve, though single readings can be large; an effect the other way counts as inactive or inconclusive.
# Experiment: Cell Proliferation Assay against the TMD8 Cell Line (Caspase readout at 16 hrs) (AID 651712);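 for caspase activation: 0% = DMSO and 100% = 9.2 µM bortezomib caspase activation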
# Details: TMD8 lymphoma cells, caspase activation luminescence; series mostly up to 46.1 µM; caspase activation: at the top concentration
# How it was run: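 16 h, 37 °C, TMD8 (500 cells/well), RPMI/5% FBS no phenol red; Caspase-Glo 3/7, 15 min RT, luminescence; %act: DMSO 0, bortezomib 9.2 uM final 100.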
# Potency is the fitted concentration of half-maximal effect.
SMILES,caspase activation,Potency
Cc1nnc(C(C)C)n1C1CC2CCC(C1)N2CC[C@H](NC(=O)C1CCC(F)(F)CC1)c1ccccc1 (some centres undefined),1.08%,–
C[C@@H]1CCN(C(=O)CC#N)C[C@@H]1N(C)c1ncnc2[nH]ccc12,8.06%,–
CN(NC(=O)CC(=O)NN(C)C(=S)c1ccccc1)C(=S)c1ccccc1,2.4%,–
NC(=O)Nc1cc(-c2ccc(CN3CCOCC3)c(F)c2)sc1C(=O)N[C@H]1CCCNC1,–,0.0469 µM (active)
CC(NC(=O)Cc1cc(F)cc(F)c1)C(=O)NC(C(=O)OC(C)(C)C)c1ccccc1 (centres undefined),4.63%,–
O=C(O)CC/C=C\CC[C@H]1[C@@H](N2CCCCC2)[C@@H](O)C[C@@H]1OCc1ccc(-c2ccccc2)cc1,8.82%,–
CCCCCCCCCCCCCCCCCCOP(=O)([O-])OC1CC[N+](C)(C)CC1,-2.89% [at 29.8 µM],–
O=c1cc(C2=CC=CC3Sc4ccccc4SC23)oc(N2CCOCC2)c1 (centres undefined),–,8.33 µM (active)
CCC1(Cc2ccc(N)cc2)CCC(=O)NC1=O (centres undefined),3.71% [at 92.2 µM],–

# Experiment: Cell Proliferation Assay against the TMD8 Cell Line (Caspase readout at 8 hrs) (AID 651713);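 for caspase activation: 0% = DMSO and 100% = 9.2 µM bortezomib caspase signal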
# Details: TMD8 lymphoma cells, caspase activation luminescence; series mostly up to 46.1 µM; caspase activation: at the top concentration
# How it was run: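 Apoptosis readout: caspase 3/7 luminescence (Caspase-Glo), 15 min RT. Cells: TMD8, 500/well, RPMI + 5% FBS, no phenol red. Exposure 8 h, 37C. % activity vs DMSO = 0, bortezomib 9.2 uM final = 100.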
SMILES,caspase activation,Potency
Cc1nnc(C(C)C)n1C1CC2CCC(C1)N2CC[C@H](NC(=O)C1CCC(F)(F)CC1)c1ccccc1 (some centres undefined),-24.5%,–
C[C@@H]1CCN(C(=O)CC#N)C[C@@H]1N(C)c1ncnc2[nH]ccc12,0.572%,–
CN(NC(=O)CC(=O)NN(C)C(=S)c1ccccc1)C(=S)c1ccccc1,2.47%,–
CCOc1cc2ncc(C#N)c(Nc3ccc(OCc4ccccn4)c(Cl)c3)c2cc1NC(=O)/C=C/CN(C)C,–,23.5 µM (active)
CC(NC(=O)Cc1cc(F)cc(F)c1)C(=O)NC(C(=O)OC(C)(C)C)c1ccccc1 (centres undefined),7.32%,–
O=C(O)CC/C=C\CC[C@H]1[C@@H](N2CCCCC2)[C@@H](O)C[C@@H]1OCc1ccc(-c2ccccc2)cc1,7.62%,–
CCCCCCCCCCCCCCCCCCOP(=O)([O-])OC1CC[N+](C)(C)CC1,-4.23% [at 29.8 µM],–
O=c1cc(C2=CC=CC3Sc4ccccc4SC23)oc(N2CCOCC2)c1 (centres undefined),–,7.43 µM (active)
CCC1(Cc2ccc(N)cc2)CCC(=O)NC1=O (centres undefined),6.36% [at 92.2 µM],–
CCC1(O)CC2CN(CCc3c([nH]c4ccccc34)[C@@](C(=O)OC)(c3cc4c(cc3OC)N(C=O)[C@H]3[C@](O)(C(=O)OC)[C@H](OC(C)=O)[C@]5(CC)C=CCN6CC[C@]43[C@@H]65)C2)C1 (some centres undefined),–,1.32 µM (active)
